Experimental findings from PubChem BioAssay are described below.

Values without a mark were called inactive. For some of these results: Measured potencies and affinities stand elsewhere. Activity calls are given as the source filed them. Unless noted, the rule behind the calls is not given here.

A short description of test [1]: antimalarial activity against Dd2 strain (AID 2302;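 active = growth inhibition above 50% at the single 2 µM test dose, taken to imply half-maximal potency below 2 µM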;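 note: 0% = DMSO untreated growth and 100% = chloroquine plus artemisinin killed control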). Conditions: P. falciparum Dd2 in RBCs, LDH growth readout, 72 h; at 2 µM; hits give high values.
Test [2] in a line: human hepatoma cell viability loss – ATP luminescence, cytotoxicity control for P. falciparum antimalarial project, primary screen (AID 2303;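 active = inhibition above 50%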;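 note: 0% = DMSO wells and 100% = digitonin-killed cells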). Conditions: HepG2 viability, 24-48 h, at 10 µM, hits give high values.
For test [3], the target named is L-lactate dehydrogenase (Plasmodium falciparum (isolate CDC / Honduras)) (UniProt Q27743). The experiment in a line: PfLDH activity inhibition – cell lysate, 3D7 strain, counter-screen for P. falciparum growth inhibition project (AID 2304).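 Note: 0% = vehicle and 100% = reference inhibitor.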 Conditions: P. falciparum 3D7 crude extract, LDH APAD/NBT absorbance; at 2 µM; hits give high values. A general note: Counterscreens check selectivity or assay interference.
L-lactate dehydrogenase (Plasmodium falciparum (isolate CDC / Honduras)), sequence (Q27743 whole entry, looked up): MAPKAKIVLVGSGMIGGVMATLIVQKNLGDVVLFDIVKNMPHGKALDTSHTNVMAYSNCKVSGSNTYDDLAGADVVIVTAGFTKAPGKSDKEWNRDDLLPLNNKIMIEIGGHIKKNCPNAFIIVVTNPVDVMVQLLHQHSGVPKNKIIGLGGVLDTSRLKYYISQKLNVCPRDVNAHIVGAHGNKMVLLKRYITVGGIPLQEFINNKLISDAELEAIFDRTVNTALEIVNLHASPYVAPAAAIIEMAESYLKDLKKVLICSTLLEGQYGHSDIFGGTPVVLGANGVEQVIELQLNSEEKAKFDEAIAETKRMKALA

Test [4] in a line: inhibition of 3D7 malaria parasite growth – strain 3D7 (AID 2306).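 Note: 0% = DMSO wells and 100% = chloroquine plus artemisinin control wells.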 The note with it: P. falciparum 3D7 erythrocytic growth, LDH absorbance, 72 h; at 2 µM; hits give high values.
For test [5], the target named is Calcium-dependent protein kinase 1 (Plasmodium falciparum (isolate 3D7)) (UniProt P62344). The experiment in a line: PfCDPK1 kinase inhibitors, biochemical, TCAMS library (AID 1159585; cut-off not given, nearly all actives have IC50 up to about 0.98 µM;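 note: inhibitors leave more ATP so luminescence rises with inhibition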). Conditions: recombinant PfCDPK1, Kinase-Glo ATP depletion luminescence. A general note: In Kinase-Glo more light means more ATP remaining.
Calcium-dependent protein kinase 1 (Plasmodium falciparum (isolate 3D7)), sequence (P62344 whole entry, looked up): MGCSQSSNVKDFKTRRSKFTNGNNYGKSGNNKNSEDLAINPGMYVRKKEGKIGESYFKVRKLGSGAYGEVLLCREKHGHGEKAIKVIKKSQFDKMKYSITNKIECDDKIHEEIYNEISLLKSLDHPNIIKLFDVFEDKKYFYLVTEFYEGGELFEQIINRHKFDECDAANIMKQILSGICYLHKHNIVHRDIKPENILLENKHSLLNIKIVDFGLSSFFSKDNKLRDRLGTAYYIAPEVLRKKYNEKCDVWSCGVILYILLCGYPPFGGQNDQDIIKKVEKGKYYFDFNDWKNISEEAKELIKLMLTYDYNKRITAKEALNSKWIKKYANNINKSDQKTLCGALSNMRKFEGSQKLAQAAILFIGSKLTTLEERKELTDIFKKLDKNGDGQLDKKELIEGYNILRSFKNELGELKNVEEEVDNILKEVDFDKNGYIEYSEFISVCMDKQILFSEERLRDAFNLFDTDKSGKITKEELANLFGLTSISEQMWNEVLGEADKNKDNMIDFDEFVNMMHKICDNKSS
For test [6], the target named is Plasmodium falciparum protein kinase 6 (PK6, PF3D7_1337100) (UniProt Q8IDW1). The experiment in a line: PfPK6 kinase inhibitors, biochemical, TCAMS library (AID 1159586). Conditions: recombinant PfPK6, Kinase-Glo ATP depletion luminescence.
Plasmodium falciparum protein kinase 6 (PK6, PF3D7_1337100), sequence (Q8IDW1 1-305): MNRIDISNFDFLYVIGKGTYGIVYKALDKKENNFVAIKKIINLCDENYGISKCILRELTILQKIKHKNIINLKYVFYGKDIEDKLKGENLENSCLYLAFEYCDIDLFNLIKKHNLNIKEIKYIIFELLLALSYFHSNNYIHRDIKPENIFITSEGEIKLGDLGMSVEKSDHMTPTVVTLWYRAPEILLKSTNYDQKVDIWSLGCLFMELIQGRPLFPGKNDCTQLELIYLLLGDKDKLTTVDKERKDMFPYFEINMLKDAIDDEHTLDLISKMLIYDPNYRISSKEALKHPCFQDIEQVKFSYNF
Test [7] deals with Protein kinase 7 (PK7), Plasmodium falciparum 3D7 (PF3D7_0213400) (UniProt Q7YTF7). Nature of the test: inhibition of Plasmodium PK7 catalytic activity – biochemical, TCAMS antimalarial set, Kinase-Glo luminescence (AID 1159587). The note with it: recombinant PfPK7, Kinase-Glo ATP depletion luminescence.
Protein kinase 7 (PK7), Plasmodium falciparum 3D7 (PF3D7_0213400), sequence (Q7YTF7 1-343): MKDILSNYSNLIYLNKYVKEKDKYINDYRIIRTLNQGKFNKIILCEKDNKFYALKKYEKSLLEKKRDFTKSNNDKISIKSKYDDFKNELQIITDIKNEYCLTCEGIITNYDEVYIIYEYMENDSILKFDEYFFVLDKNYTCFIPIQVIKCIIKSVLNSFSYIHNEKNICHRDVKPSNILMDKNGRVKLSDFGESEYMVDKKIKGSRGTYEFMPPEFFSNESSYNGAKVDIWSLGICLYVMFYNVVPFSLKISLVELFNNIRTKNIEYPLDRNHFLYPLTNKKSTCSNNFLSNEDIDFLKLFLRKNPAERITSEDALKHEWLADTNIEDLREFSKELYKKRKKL
Test [8] concerns the target Calcium-dependent protein kinase 4 (Plasmodium falciparum (isolate 3D7)) (UniProt Q8IBS5). The experiment in a line: PfCDPK4 kinase inhibitors, biochemical, TCAMS library (AID 1159588; cut-off not given, nearly all actives have IC50 up to about 0.91 µM). Conditions: recombinant PfCDPK4, Kinase-Glo ATP depletion luminescence.

What is called inhibition is the change of the read-out against control, counted positive when it falls.

Calcium-dependent protein kinase 4 (Plasmodium falciparum (isolate 3D7)), sequence (Q8IBS5 whole entry, looked up): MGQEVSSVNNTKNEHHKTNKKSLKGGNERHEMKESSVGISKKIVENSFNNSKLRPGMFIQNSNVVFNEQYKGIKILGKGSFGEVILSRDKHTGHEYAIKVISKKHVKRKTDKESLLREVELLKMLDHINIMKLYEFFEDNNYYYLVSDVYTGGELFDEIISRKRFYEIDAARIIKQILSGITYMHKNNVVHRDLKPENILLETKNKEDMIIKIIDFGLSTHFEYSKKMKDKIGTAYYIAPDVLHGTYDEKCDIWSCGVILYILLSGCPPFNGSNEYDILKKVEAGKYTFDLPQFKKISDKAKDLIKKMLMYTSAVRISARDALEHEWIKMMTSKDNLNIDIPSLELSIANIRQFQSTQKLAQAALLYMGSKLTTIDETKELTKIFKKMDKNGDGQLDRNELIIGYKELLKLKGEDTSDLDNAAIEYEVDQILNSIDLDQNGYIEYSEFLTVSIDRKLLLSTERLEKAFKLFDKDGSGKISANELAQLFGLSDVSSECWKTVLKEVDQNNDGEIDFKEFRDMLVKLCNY

Consider `Clc1ccc2c(NN=Cc3ccco3)ccnc2c1`, for which the growth inhibition in test [1] was 96% (active); in test [4], 100% (active). Also, the inhibition was 3% in test [2] and -4% in test [3]. Also, the outcome in test [5], in test [6], in test [7] and in test [8] was inactive.
On to `CCOc1ccc(C(=O)Nc2cc(Br)c3c(c2)CNCC3)cc1Br`, for which the results for the growth inhibition in test [1] and in test [4] were 21% and 96% (active), respectively. Besides, the inhibition in test [2] is 18%; in test [3], 0%. Also, the result in test [5], in test [6], in test [7] and in test [8] was inactive.
For `CCCCc1ccc(-c2ccc(-c3c(C)[nH]c(C)c(Br)c3=O)cn2)cc1`, the growth inhibition was 96% (active) in test [1] and 98% (active) in test [4]. Besides, the inhibition in test [2] is -7%; in test [3], 1%. The result in test [5], in test [6], in test [7] and in test [8] was inactive.
Regarding `Cc1[nH]c(C)c(-c2ccc(-c3ccc(OC(F)(F)F)cc3)nc2)c(=O)c1Br`, the growth inhibition in test [1] and in test [4] was 97% (active) throughout. Moreover, the inhibition in test [2] was 26%; in test [3], 3%. Besides, the result in test [5], in test [6], in test [7] and in test [8] was inactive.
In the case of `CN1CCC(N(Cc2ccc(-c3ccc(C(F)(F)F)cc3)cc2)C(=O)Cn2cc(Cc3cnn(C)c3)c(=O)nc2SCc2cccc(F)c2F)CC1`, the growth inhibition in test [1] was 91% (active); in test [4] it was 88% (active). For the same molecule, the results for the inhibition in test [2] and in test [3] were 68% (active) and 7%, respectively. The outcome in test [5], in test [6], in test [7] and in test [8] was inactive.
With `O=c1cc(NCCCNCc2cc(C(F)(F)F)ccc2Cl)[nH]c2ccccc12`, the growth inhibition in test [1] is 20%; in test [4], 90% (active). For the same molecule, the inhibition in test [2] is 25%; in test [3], -2%. The outcome in test [5], in test [6], in test [7] and in test [8] was inactive.
For the molecule `O=C(Nc1ccc(Cl)c(Cl)c1)N(Cc1ccccc1Br)C1CCNCC1`, the growth inhibition in test [1] was 8%; in test [4], 96% (active). Besides, the inhibition is 13% in test [2] and 7% in test [3]. The outcome in test [5], in test [6], in test [7] and in test [8] was inactive.
In the case of `Cc1cc(=O)c(-c2ccc(Oc3cccc(OC(F)(F)F)c3)cc2)c(C)[nH]1`, the growth inhibition in test [1] was 96% (active); in test [4], 97% (active). Further, the inhibition was 13% in test [2] and -5% in test [3]. The result in test [5], in test [6], in test [7] and in test [8] was inactive.
`O=C(Nc1ccc2nccc(N3CCN4CCC[C@H]4C3)c2c1)c1ccc(Cl)c(Cl)c1`: the growth inhibition was 98% (active) in test [1] and 101% (active) in test [4]. Further, the inhibition in test [2] was 18%; in test [3], -8%. Besides, the result in test [5], in test [6], in test [7] and in test [8] was inactive.
Regarding `COc1ccccc1CCNc1nc(C)cc(N[C@@H](Cc2ccccc2)C(=O)NCc2cccs2)n1`, the growth inhibition is 73% (active) in test [1] and 100% (active) in test [4]. The inhibition in test [2] was 18%; in test [3], 1%. Further, the outcome in test [5], in test [6], in test [7] and in test [8] was inactive.
In the case of `CC(C)(C)OC(=O)Nc1cccc(-c2csc(N=C(N)N)n2)c1`, the results for the growth inhibition in test [1] and in test [4] were 83% (active) and 97% (active), respectively. In addition, the values for the inhibition in test [2] and in test [3] were 4% and 2%, respectively. For the same molecule, the outcome in test [5], in test [6], in test [7] and in test [8] was inactive.
In the case of `O=c1cc(NCCCNC2CCCc3c2ccc2ccccc32)[nH]c2ccccc12` (stereo not given), the growth inhibition was 30% in test [1] and 94% (active) in test [4]. The figures for the inhibition in test [2] and in test [3] were -1% and -2%, respectively. In addition, the result in test [5], in test [6], in test [7] and in test [8] was inactive.
Turning to `N#Cc1ccc2c(c1)CCN(CCC1CCC(NC(=O)c3cc4ccc(Cl)cc4[nH]3)CC1)C2` (stereo not given), the growth inhibition was -2% in test [1] and 103% (active) in test [4]. Moreover, the inhibition is 5% in test [2] and -3% in test [3]. In addition, the result in test [5], in test [6], in test [7] and in test [8] was inactive.
`CCCCCCNC(=O)C1Cc2c([nH]c3ccc(Br)cc23)C2(CCN(CCc3ccccc3)CC2)N1` (stereo not given): the growth inhibition is 94% (active) in test [1] and 100% (active) in test [4]. Further, the inhibition in test [2] was 36%; in test [3], 0%. For the same molecule, the outcome in test [5], in test [6], in test [7] and in test [8] was inactive.
For the molecule `COC(=O)C(C)NCC(=O)c1ccccc1` (stereo not given), the growth inhibition was 23% in test [1] and 97% (active) in test [4]. For the same molecule, the results for the inhibition in test [2] and in test [3] were 5% and 4%, respectively. Also, the outcome in test [5], in test [6], in test [7] and in test [8] was inactive.
Turning to `CC(=O)c1cccc2cc(C(=O)NC3CCC(CCN4CCc5ccc(C#N)cc5C4)CC3)[nH]c12` (stereo not given), the growth inhibition was 17% in test [1] and 100% (active) in test [4]. Also, the inhibition in test [2] is 12%; in test [3] it was -4%. The outcome in test [5], in test [6], in test [7] and in test [8] was inactive.
As for `COc1ccc(S(=O)(=O)NCCCC2CCN(CCCCCNC(=O)C=Cc3ccc(Cl)c(Cl)c3)CC2)cc1`, the growth inhibition in test [1] is 12%; in test [4], 85% (active). The inhibition in test [2] was 24%; in test [3], 0%. The result in test [5], in test [6], in test [7] and in test [8] was inactive.
Regarding `COc1cc(C2CCCCC2)c(OC)cc1CC1c2cc(O)c(Cl)cc2CCN1C` (stereo not given), the growth inhibition in test [1] and in test [4] was 100% (active) in each case. In addition, the inhibition is 12% in test [2] and 4% in test [3]. Besides, the result in test [5], in test [6], in test [7] and in test [8] was inactive.
Turning to `COc1ccc2nccc(NN=Cc3ccccc3[N+](=O)[O-])c2c1`, the growth inhibition in test [1] and in test [4] was 100% (active) each time. Besides, the inhibition in test [2] is 67% (active); in test [3] it was -2%. The outcome in test [5], in test [6], in test [7] and in test [8] was inactive.
As to `O=C(c1ccc(Cl)cc1)C1CCN(CCCOc2ccc3c(c2)CCNCC3)CC1`, the growth inhibition is 23% in test [1] and 93% (active) in test [4]. Besides, the inhibition in test [2] is 78% (active); in test [3], -2%. Moreover, the result in test [5], in test [6], in test [7] and in test [8] was inactive.
